Data published in ChEMBL document CHEMBL4513146, “CO-ADD screening of Karazin Kharkiv National University (Ukraine) compounds”.
Potency and affinity values are given separately.

Tests used:
Klebsiella pneumoniae = conditions: Concentration 32 ug.mL-1;; ASSAY_TEST Inhibition of Bacterial Growth; detection method Absorption (OD600); MEDIA CAMHB; plate type 384well; NBS; CORNING #3640; time 18 hr
Candida albicans = conditions: Concentration 32 ug.mL-1; ASSAY_TEST Inhibition of Fungal Growth; detection method Absorption (OD530)
Cryptococcus neoformans = conditions: Concentration 32 ug.mL-1; ASSAY_TEST Inhibition of Fungal Growth; detection method Resazurin; Absorption (OD600-OD570); plate type 384well; NBS; CORNING #3640

SMILES | Inhibition (Klebsiella pneumoniae) [%] | Inhibition (Candida albicans) [%] | Inhibition (Cryptococcus neoformans) [%]
Cc1ccc(Oc2nccn3c(=O)n(CC(=O)Nc4ccc(Br)cc4)nc23)cc1 | 6.74 | 10.23 | -16.67
Cc1ccc(NC(=O)Cn2nc3ccc(SC4CCCCC4)nn3c2=O)cc1C | -2.51 | 4.67 | -21.19
CCc1ccc(N(Cc2cccc(C)c2)S(=O)(=O)c2cccn3c(C)nnc23)cc1 | 2.32 | 4.84 | -3.55
Cn1c(=O)c2sccc2n2c(=O)n(Cc3cccc(Br)c3)nc12 | 5.37 | 10.92 | -9.95
Cc1cc2nn(CC(=O)NCc3ccc4c(c3)OCO4)c(=O)n2c(Nc2ccccc2C)n1 | 10.7 | 2.64 | -19.18
CCCN(C)c1nccn2c(=O)n(CC(=O)Nc3ccc(OC)c(Cl)c3)nc12 | 9.65 | 7.19 | -3.69
COc1ccc(NC(=O)Cn2nc3cc(C)nc(Nc4ccc(F)cc4)n3c2=O)cc1F | 11.33 | 2.69 | -3.63
COc1ccc(NC(=O)Cn2nc3ccc(SC4CCCCC4)nn3c2=O)c(OC)c1 | 4.32 | -0.43 | -25.29
COc1ccc(NC(=O)Cn2nc3c4cc(-c5ccc(C)c(C)c5)nn4ccn3c2=O)cc1OC | 13.24 | 0.2 | -30.03
Cc1nnc2ccc(S(=O)(=O)N(Cc3ccccc3F)c3ccc(F)c(F)c3)cn12 | 9.72 | 2.36 | -9.63
Cc1ccc(C)c(NC(=O)Cn2nc3n(C)c(=O)c4c(c(-c5ccccc5)cn4C)n3c2=O)c1 | -7.88 | 1.95 | -9.34
CCc1nnc2c(S(=O)(=O)N(Cc3ccc(C)cc3)c3ccc(C(C)C)cc3)cccn12 | 10.84 | 9.31 | -8.19
Cc1nnc2c(S(=O)(=O)N(Cc3ccc(F)cc3)c3ccc(C(C)C)cc3)cccn12 | 1.5 | 2.93 | -6.86
Cc1ccc(C)c(Cn2nc3n(CCC(C)C)c(=O)c4sccc4n3c2=O)c1 | 11.36 | 0.71 | -24.6
COc1cccc(-n2ccn3c(SCC(=O)NCc4ccc(C)cc4)nnc3c2=O)c1 | 8.21 | 2 | -8.56
O=C(Cn1nc2ccc(-c3ccc(Cl)cc3)nn2c1=O)Nc1ccccc1 | 1.21 | 1.7 | -12.99
O=C(CSc1nnc2c(=O)n(-c3ccc(F)c(F)c3)ccn12)c1cccc(Cl)c1 | 12.31 | 1.86 | -8.13
Cc1nnc2ccc(S(=O)(=O)N(Cc3cccc(F)c3)c3cc(F)cc(F)c3)cn12 | 10.98 | -1.03 | -12.8
Cc1ccc(C)c(C(=O)CSc2nnc3c(=O)n(-c4ccc(F)c(F)c4)ccn23)c1 | 16.06 | 4.02 | -10.11
Cc1ccc(C)c(NC(=O)Cn2nc3c(N4CCCC(C)C4)nccn3c2=O)c1 (stereo unspecified) | 3.52 | 2.37 | -8.1
Cc1ccc(-c2cc3c4nn(CC(=O)Nc5ccc6c(c5)OCO6)c(=O)n4ccn3n2)cc1C | 2.27 | 33.95 | -8.66
COc1ccc(-c2cc3c4nn(CC(=O)Nc5cccc(C)c5)c(=O)n4ccn3n2)cc1 | 3.49 | 3.36 | -17.04
CCOc1ccc(-n2ccn3c(=O)n(CC(=O)Nc4ccc(Br)cc4)nc3c2=O)cc1 | 8.93 | 2.12 | -3.26
O=C(CSc1nnc2c(=O)n(-c3ccccc3)ccn12)Nc1ccc2c(c1)OCCO2 | 7.64 | 0.98 | -23.79
COc1ccc(NC(=O)c2ccc3nn(CC(=O)Nc4ccc(C(F)(F)F)cc4)c(=O)n3c2)cc1 | -7.6 | 4.22 | -2.75
Cc1ccc(-c2cc3c4nn(CC(=O)NCc5ccc(Cl)cc5)c(=O)n4ccn3n2)cc1C | 7.6 | 2 | -10.6
Cc1ccc(-c2ccc3nnc(CCC(=O)N4CCN(C(=O)c5ccco5)CC4)n3n2)cc1C | 19.25 | 2.04 | -14.25
